PubChem BioAssay
Unmarked numbers belong to inactive results.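 The calls were made as follows: active = RAM network inhibition above 8.4% in each of two replicates, 3 SD over the compound average; inconclusive = above 8.4% inhibition in only one replicate; inactive = 8.4% inhibition or less in each replicate.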

Assay: RAM signaling pathway blockade in yeast – S. cerevisiae, Pdr1DBD-CYC8 efflux-inhibited sensitized strain, primary screen (AID 1298);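 also: 0% = DMSO untreated cells without growth and 100% = 10 µM 1-NA-PP1 full growth; higher means more yeast growth rescued from 5-FOA killing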
Conditions: S. cerevisiae cbk1-as DSE1-URA3 strain, 5-FOA growth OD615, 2 d; at 50 µM; active compounds read high

Compound | RAM network inhibition [%]
CC(=O)Nc1ccc(S(=O)(=O)NCc2ccc3c(c2)cc(C)n3C)cc1 | 2.12
CCOc1ccc(N(CC(=O)Nc2ccccc2)S(C)(=O)=O)cc1 | 4.68
O=C1NCC2=C1C(c1ccc(Br)cc1)Nc1ccccc1N2 (stereo not given) | -2.69
COc1ccccc1C(=O)NC(CCSC)C(=O)NCC(c1ccco1)N(C)C (stereo not given) | 1.92
COC(=O)c1ccc(-c2nc(-c3ccc(Br)o3)no2)cc1 | 1.84
CCOc1ccc(C2CC(c3ccc(OC)cc3)n3ncnc3N2)cc1 (stereo not given) | 4.99
O=C(NCC(c1ccc(F)cc1)N1CCOCC1)c1ccc(Br)o1 (stereo not given) | 1.24
Cc1noc(C)c1S(=O)(=O)N(CC(=O)N1CCCC1)c1ccc(C(C)C)cc1 | 4.43
O=C(CSc1nc2c(c(=O)n1-c1ccc(Cl)cc1)SCC2)Nc1nccs1 | 5.03
CCOc1ccc(C2CC(c3ccc(CC)cc3)n3nc(N)nc3N2)cc1 (stereo not given) | 3.52
COC(=O)CSc1nc(C)cc(Oc2ccccc2)n1 | 4.9
CCCN(CCC)C(=O)CCS(=O)(=O)c1cccc2nsnc12 | 2.25
O=C(NC1CCCC1)C1c2ccccc2C(=O)N1CCCN1CCOCC1 (stereo not given) | 1.51
CCCCCOC(=O)NCC(O)c1ccccc1 (stereo not given) | 5.59
Cc1cc(C)c2c(=O)n(CC(=O)N3CCC(N4CCCCC4)CC3)sc2n1 | 0.2
Cn1c(=O)c2cc(NCc3ccccc3)nnc2n(C)c1=O | -0.94
COC(=O)C1=CNC=C(C(=O)OC)C1c1ccc(C(=O)OC)cc1 | 2.17
CC(O)c1cccc(NC(=O)CCC(=O)O)c1 (stereo not given) | -1.13
CCSc1nnc(NC(=O)c2cc3c(s2)CCCC3)s1 | -1.29
CC(CCc1ccco1)NC(=O)c1cc2c(-c3ccccc3F)nn(C)c2s1 (stereo not given) | -0.15

Compound | RAM network inhibition [%]
COc1ccc(CNC(=O)c2ccc3c(c2)N(C)C(=O)CS3=O)cc1 (stereo not given) | 2.04
Cc1ccc(OCCN2CCCCCC2)c(C)c1 | 2.8
C(=N\c1nccs1)/c1cccnc1 | 2.23
Cc1ccc(S(=O)(=O)CCc2nc3ccccc3n2CCC#N)cc1 | 0.01
CCOC(=O)CC1C(=O)NCCN1Cc1cccc(OC)c1 (stereo not given) | 1.79
COc1ccc(-c2cc(C(F)(F)F)n3nc(C)cc3n2)cc1 | -0.06
Cn1c(=O)[nH]c(=O)c2c1nc(N1CCCCC1)n2CCSc1nc2ccccc2o1 | 1.87
O=C(CN1C(=O)c2ccccc2S1(=O)=O)NC1CCCCCC1 | 4.59
CC(C)n1c(=O)[nH]c2ccccc21 | 2.88
O=C(O)C1C2C=CC3(CN(C/C=C/c4ccccc4)C(=O)C13)O2 (stereo not given) | 3.71
CCCn1nc2ccccc2c1P(=N)(N1CCOCC1)N1CCOCC1 | 1.45
CCOc1ccc(C2N(c3ccc(F)cc3)C(=O)C3CCCN32)cc1 (stereo not given) | 4.43
COc1ccc(-n2c(C)nc3c(cnn3-c3ccc(C)c(C)c3)c2=O)cc1 | 5.89
CCSCCOC(=O)C1=C(C)NC(=O)NC1c1cccc(OC)c1OC (stereo not given) | 0.63
CCOc1ccc(NC(=O)CSc2nc3c(c(=O)n2-c2ccccc2OC)SCC3)cc1 | 1.18
CCOc1ccccc1N1C(=O)c2cccnc2C1=O | 10.2
CCOc1ccc(-n2c(SCC(=O)NCc3ccco3)nc3c(c2=O)SCC3)cc1 | 7.34
Cc1ccc(-c2nnc3n2N=C(c2ccccc2)CS3)cc1 | 2.25
Cc1cc(N2CCCC2)n2nc(C)nc2n1 | 1.98
CS(=O)(=O)c1ccc(N)cc1 | 1.16
